# Measurements reported in the supplement of paper PMC6897291.
# Where a name gives a salt, the structure may show the parent alone.
# Tests used:
# U-2932 [1] = assay: growth inhibition by drug alone (1 - RLU/untreated control) (fraction); higher = stronger inhibition; conditions: 177Lu-lilotomab satetraxetan 0 ug/ml
# How it was run: (§1)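 RIVA or U-2932 cells were left untreated or pretreated for 18 h with a radiolabelled anti-CD37 antibody conjugate (~600 MBq/mg) at 0.5 µg/ml for RIVA or 1 µg/ml for U-2932. The cells were then washed and seeded at 3,000 cells/well on plates pre-printed with the Selleck Cambridge Cancer Compound library, dosed at 10/100 nM for RIVA and 10/1,000 nM for U-2932. From day 3, RealTime-Glo luminescence was read daily after 1 h at 37°C. Growth inhibition was taken as one minus RLU over the mean of the untreated no-drug wells, of which there were 48 per plate.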
# RIVA [2] = assay: as above; conditions: 177Lu-lilotomab satetraxetan 0 ug/ml
# How it was run: as §1
# U-2932 [3] = assay: growth inhibition by drug plus 177Lu-lilotomab satetraxetan (1 - RLU/untreated control) (fraction); higher = stronger inhibition; conditions: 177Lu-lilotomab satetraxetan 1 ug/ml
# How it was run: as §1
# RIVA [4] = assay: as above; conditions: 177Lu-lilotomab satetraxetan 0.5 ug/ml
# How it was run: as §1
Compound,"growth inhibition by drug alone (U-2932 [1]; 10 nM, time (day): 3)","growth inhibition by drug alone (U-2932 [1]; 10 nM, time (day): 4)","growth inhibition by drug alone (U-2932 [1]; 10 nM, time (day): 5)","growth inhibition by drug alone (U-2932 [1]; 10 nM, time (day): 6)","growth inhibition by drug alone (U-2932 [1]; 1000 nM, time (day): 3)","growth inhibition by drug alone (U-2932 [1]; 1000 nM, time (day): 4)","growth inhibition by drug alone (U-2932 [1]; 1000 nM, time (day): 5)","growth inhibition by drug alone (U-2932 [1]; 1000 nM, time (day): 6)","growth inhibition by drug alone (RIVA [2]; 10 nM, time (day): 3)","growth inhibition by drug alone (RIVA [2]; 10 nM, time (day): 4)","growth inhibition by drug alone (RIVA [2]; 10 nM, time (day): 5)","growth inhibition by drug alone (RIVA [2]; 10 nM, time (day): 6)","growth inhibition by drug alone (RIVA [2]; 100 nM, time (day): 3)","growth inhibition by drug alone (RIVA [2]; 100 nM, time (day): 4)","growth inhibition by drug alone (RIVA [2]; 100 nM, time (day): 5)","growth inhibition by drug alone (RIVA [2]; 100 nM, time (day): 6)","growth inhibition by drug plus 177Lu-lilotomab satetraxetan (U-2932 [3]; 10 nM, time (day): 3)","growth inhibition by drug plus 177Lu-lilotomab satetraxetan (U-2932 [3]; 10 nM, time (day): 4)","growth inhibition by drug plus 177Lu-lilotomab satetraxetan (U-2932 [3]; 10 nM, time (day): 5)","growth inhibition by drug plus 177Lu-lilotomab satetraxetan (U-2932 [3]; 10 nM, time (day): 6)","growth inhibition by drug plus 177Lu-lilotomab satetraxetan (U-2932 [3]; 1000 nM, time (day): 3)","growth inhibition by drug plus 177Lu-lilotomab satetraxetan (U-2932 [3]; 1000 nM, time (day): 4)","growth inhibition by drug plus 177Lu-lilotomab satetraxetan (U-2932 [3]; 1000 nM, time (day): 5)","growth inhibition by drug plus 177Lu-lilotomab satetraxetan (U-2932 [3]; 1000 nM, time (day): 6)","growth inhibition by drug plus 177Lu-lilotomab satetraxetan (RIVA [4]; 10 nM, time (day): 3)","growth inhibition by drug plus 177Lu-lilotomab satetraxetan (RIVA [4]; 10 nM, time (day): 4)","growth inhibition by drug plus 177Lu-lilotomab satetraxetan (RIVA [4]; 10 nM, time (day): 5)","growth inhibition by drug plus 177Lu-lilotomab satetraxetan (RIVA [4]; 10 nM, time (day): 6)","growth inhibition by drug plus 177Lu-lilotomab satetraxetan (RIVA [4]; 100 nM, time (day): 3)","growth inhibition by drug plus 177Lu-lilotomab satetraxetan (RIVA [4]; 100 nM, time (day): 4)","growth inhibition by drug plus 177Lu-lilotomab satetraxetan (RIVA [4]; 100 nM, time (day): 5)","growth inhibition by drug plus 177Lu-lilotomab satetraxetan (RIVA [4]; 100 nM, time (day): 6)"
CC1(COc2ccc3c(c2)ncn3-c2ccc3cccc(N4CCC(N)CC4)c3n2)COC1,0.0766,0.0633,0.00938,-0.0623,0.0371,0.0705,-0.00181,0.0785,0.0318,-0.0103,-0.0736,-0.123,-0.25,-0.202,-0.209,-0.254,0.0763,0.118,0.168,0.194,0.257,0.342,0.386,0.516,0.618,0.628,0.633,0.631,0.449,0.485,0.466,0.463
O=C(NCCS(=O)(=O)c1ccc(C(F)(F)F)cn1)c1ccc(Cl)cc1,-0.00204,-0.0169,-0.0367,-0.101,0.00453,0.00465,-0.0415,0.00213,-0.0219,-0.049,-0.0699,-0.142,-0.409,-0.334,-0.354,-0.458,-0.0322,0.0392,0.0668,0.0664,-0.0112,0.0515,0.0729,0.179,0.548,0.553,0.579,0.579,0.416,0.503,0.517,0.521
CC(C)(C)c1cnc(CSc2cnc(NC(=O)C3CCNCC3)s2)o1,-0.112,-0.121,-0.0865,-0.0439,0.946,0.962,0.971,0.978,-0.214,-0.262,-0.264,-0.28,-0.524,-0.411,-0.58,-0.723,-0.136,-0.0562,0.00872,0.121,0.955,0.966,0.975,0.983,0.484,0.533,0.556,0.564,0.267,0.359,0.373,0.353
CC(C)(C)c1cc(NC(=O)Nc2ccc(-c3cn4c(n3)sc3cc(OCCN5CCOCC5)ccc34)cc2)no1 [Quizartinib (AC220)],0.0329,-0.0112,-0.0203,0.0321,-0.0933,-0.0955,-0.0983,0.0473,-0.0494,-0.0577,-0.051,-0.0533,-0.339,-0.307,-0.369,-0.46,0.0106,0.0631,0.109,0.208,-0.105,-0.0657,-0.0306,0.182,0.463,0.533,0.557,0.567,0.27,0.368,0.377,0.391
CCCS(=O)(=O)Nc1ccc(F)c(C(=O)c2c[nH]c3ncc(-c4ccc(Cl)cc4)cc23)c1F [Vemurafenib (PLX4032)],0.026,-4.15e-06,-0.0629,-0.147,-0.152,-0.0928,-0.16,-0.291,-0.0219,-0.0744,-0.165,-0.55,-0.231,-0.206,-0.219,-0.345,-0.0121,0.00305,0.0511,0.0873,-0.143,-0.047,-0.0561,0.06,0.42,0.546,0.561,0.576,0.432,0.531,0.539,0.524
C[C@@H]1C[C@H]2[C@@H]3CCC4=CC(=O)C=C[C@]4(C)[C@@]3(F)[C@@H](O)C[C@]2(C)[C@@]1(O)C(=O)CO [Dexamethasone],0.345,0.301,0.236,0.236,0.466,0.472,0.362,0.306,0.0365,0.0468,-0.018,-0.23,-0.0879,-0.051,-0.149,-0.312,0.277,0.301,0.26,0.353,0.422,0.466,0.406,0.431,0.415,0.467,0.484,0.498,0.362,0.429,0.417,0.414
CN1CCN(c2cccc(Nc3nc4c(-c5ccc(S(C)(=O)=O)cc5)cccn4n3)c2)CC1,0.0344,0.0428,0.0368,0.113,0.028,0.0442,0.0461,0.102,-0.0335,-0.0683,-0.203,-0.505,-0.0314,-0.0426,-0.0675,-0.155,0.0292,0.0656,0.062,0.17,-0.0239,0.0604,0.101,0.21,0.369,0.484,0.496,0.524,0.396,0.419,0.425,0.401
O=C1c2ccccc2-c2nc3nonc3nc21,0.122,0.0829,-0.0474,-0.0365,0.144,0.236,0.193,0.28,-0.0244,-0.0693,-0.283,-0.811,-0.571,-0.488,-0.554,-0.831,0.0325,0.0601,0.0603,0.0121,0.496,0.527,0.536,0.582,0.417,0.519,0.528,0.542,0.116,0.288,0.31,0.332
O=C1CN2Cc3c(ccc(Cl)c3Cl)N=C2N1 [Anagrelide hydrochloride],0.1,0.0554,-0.0277,-0.0568,0.0693,0.0958,0.0817,0.0377,0.16,0.111,0.0638,-0.0807,0.214,0.214,0.119,0.0727,0.101,0.119,0.141,0.272,0.0494,0.088,0.102,0.224,0.579,0.615,0.628,0.641,0.541,0.572,0.579,0.558
C[C@@H](O[C@H]1OCCN(Cc2n[nH]c(=O)[nH]2)[C@H]1c1ccc(F)cc1)c1cc(C(F)(F)F)cc(C(F)(F)F)c1 [Aprepitant (MK-0869)],-0.0806,-0.0554,-0.0486,0.0358,-0.0765,-0.0282,-0.0265,-0.0573,-0.223,-0.258,-0.291,-0.358,-0.233,-0.342,-0.277,-0.366,-0.142,-0.123,-0.143,-0.121,-0.075,0.0386,0.0779,0.19,0.306,0.465,0.481,0.488,0.319,0.43,0.441,0.419
Cc1cnc(Nc2ccc(OCCN3CCCC3)cc2)nc1Nc1cccc(S(=O)(=O)NC(C)(C)C)c1,-0.0562,-0.0523,-0.0582,-0.0993,0.149,0.111,-0.00563,0.00366,-0.231,-0.238,-0.322,-0.459,-0.338,-0.438,-0.41,-0.775,-0.0587,-0.0475,-0.0161,0.0198,0.127,0.122,0.0513,0.0765,0.273,0.437,0.468,0.492,0.205,0.275,0.289,0.307
Cc1nnc(C(C)C)n1C1C[C@H]2CC[C@@H](C1)N2CC[C@H](NC(=O)C1CCC(F)(F)CC1)c1ccccc1 (stereo in doubt) [Maraviroc],0.125,0.118,0.0854,-0.0157,0.0827,0.0764,-0.0104,-0.122,0.071,0.0921,0.049,-0.0807,0.1,0.0864,0.0269,-0.0532,0.128,0.146,0.143,0.239,0.0251,0.112,0.105,0.201,0.542,0.609,0.618,0.645,0.545,0.593,0.587,0.584
O=C1[C@H](CC[C@H](O)c2ccc(F)cc2)[C@@H](c2ccc(O)cc2)N1c1ccc(F)cc1 [Ezetimibe (Zetia)],0.207,0.167,0.0126,-0.0222,0.1,0.113,0.0388,-0.0102,0.0453,0.0693,-0.0268,-0.174,-0.17,-0.068,-0.0985,-0.21,0.101,0.145,0.218,0.274,0.142,0.17,0.216,0.332,0.537,0.594,0.604,0.623,0.406,0.479,0.489,0.494
Cn1cc(-c2ccc3nnc(Sc4ccc5ncccc5c4)n3n2)cn1,0.0784,0.0569,-0.0234,-0.0672,0.09,0.0464,-0.0633,-0.0059,0.0128,0.0644,0.0167,-0.227,-0.0367,0.0223,0.00017,-0.0611,0.0469,0.105,0.177,0.212,0.0614,0.085,0.142,0.222,0.61,0.637,0.638,0.635,0.458,0.538,0.561,0.584
CCN(CC)CCNC(=O)c1c(C)[nH]c(/C=C2\C(=O)Nc3ccc(F)cc32)c1C [Sunitinib Malate (Sutent)],0.0107,0.0161,-0.0625,-0.274,-0.0117,-0.00484,-0.0741,-0.207,-0.117,-0.163,-0.216,-0.511,-0.295,-0.315,-0.325,-0.492,-0.0903,-0.0528,-0.026,0.0273,-0.0792,-0.017,-0.0458,-0.033,0.291,0.452,0.477,0.49,0.257,0.374,,
